Source: PubChem BioAssay AID624330 (Southern Research Specialized Biocontainment Screening …, 2012)
Values joined by “and” are separate entries in the source; they are usually repeats but may differ in a detail not shown here. Equal entries are not always repeated. Among all 340,000 compounds or so, about 2,100 (0.62%) were called active.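 The calls were made as follows: active = first-screen hits whose inhibition reached a set limit at any dose in the follow-up dose series; inconclusive = inhibition above the set first-screen limit but never retested; inactive = the rest.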 Only a sample is shown. Potency and affinity values are given separately.

Molecular target: Rac GTPase-activating protein 1 (Homo sapiens) (UniProt Q9H0H5)
Test: MgcRacGAP GTPase-activating activity inhibitors, confirmation, biochemical, ADP Hunter fluorescence, primary and confirmatory (AID 624330);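 also: fluorescence reports GDP produced by GAP-driven GTP hydrolysis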
Details: MgcRacGAP-stimulated Rac1 GTP hydrolysis, at 30 µM, stronger effect = higher value, GST-tagged Rac1 F28L mutant substrate

Sequence of Rac GTPase-activating protein 1 (Homo sapiens) (Q9H0H5 whole entry, looked up): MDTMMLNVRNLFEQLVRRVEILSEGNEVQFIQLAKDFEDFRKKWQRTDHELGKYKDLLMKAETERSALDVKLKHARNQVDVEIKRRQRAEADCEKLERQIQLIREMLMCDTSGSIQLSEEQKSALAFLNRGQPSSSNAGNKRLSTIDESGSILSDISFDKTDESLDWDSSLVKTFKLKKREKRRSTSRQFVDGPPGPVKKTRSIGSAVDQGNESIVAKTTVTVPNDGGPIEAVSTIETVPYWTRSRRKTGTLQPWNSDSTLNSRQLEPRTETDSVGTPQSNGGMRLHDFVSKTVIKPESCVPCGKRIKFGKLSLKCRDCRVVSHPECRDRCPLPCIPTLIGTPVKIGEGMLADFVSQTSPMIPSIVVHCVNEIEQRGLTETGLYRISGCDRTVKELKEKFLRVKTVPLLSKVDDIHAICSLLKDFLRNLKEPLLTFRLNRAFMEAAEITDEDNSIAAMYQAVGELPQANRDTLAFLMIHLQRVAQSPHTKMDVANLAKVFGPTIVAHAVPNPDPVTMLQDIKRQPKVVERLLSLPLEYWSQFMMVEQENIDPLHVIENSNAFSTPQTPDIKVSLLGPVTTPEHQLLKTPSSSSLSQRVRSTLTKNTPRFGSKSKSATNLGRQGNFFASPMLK

inhibition, inactive:
O=C(CCSc1ccc(Cl)cc1)NCc1ccccn1 14.8%, CC(=O)CC(=O)Nc1ccc(Cl)cn1 4.78%, CCOC(=O)N1CCC(N2CCN(S(=O)(=O)c3ccc([N+](=O)[O-])cc3)CC2)CC1 30.9%, COc1ccc2nc(NC(=O)CSc3cn[nH]n3)sc2c1 6.06%, Nc1ccccc1NC(=O)NC(=O)c1ccccc1 12.1%, COC(=O)Cn1cc(/C=N/NC(=O)COc2cccc3cccnc23)c2ccccc21 5.77%, Cc1cc(C(=O)Nc2sccc2C#N)c2ccccc2n1 12%, Cn1nnc(NC(=O)c2ccc(Br)o2)n1 11.1%, COCc1ccc(CN2CCC(N3CCC(C(=O)N4CCCC4)CC3)CC2)o1 1.64%, CN(CC(=O)Nc1ccc(F)cc1)C(=O)c1cccc(NS(=O)(=O)c2ccccc2)c1 5.16%, COCCCNC(=O)/C(C#N)=C/c1c(N2CCN(c3ccccc3)CC2)nc2c(C)cccn2c1=O 10.4%, COCCNC(=O)/C(C#N)=C/c1c(N2CCN(c3ccc(OC)cc3)CC2)nc2c(C)cccn2c1=O 31.4%, OCCNCc1c(OCc2ccc(Cl)cc2)ccc2ccccc12 8.81%, CCc1ccc(NC(=O)CCNC(=O)Cn2cnc3ccccc3c2=O)cc1 9.24%, COc1ccc(-n2c(C)cc(/C=C3\C(=N)N4N=C(CC(=O)N5CCOCC5)SC4=NC3=O)c2C)c(OC)c1 -2.43%, Cc1cc(-c2ccc3ccccc3c2)n2ncnc2n1 -7.09%, Cc1cc(-c2ccccc2)n2ncnc2n1 6.89%, COc1ccc(NC(=O)CCCc2ccccc2)c(OC)c1 6.75%, CNC(=O)CC1C(=O)N(Cc2ccccc2)C(=S)N1NC(=O)c1cccc(F)c1 (stereo not drawn) -0.78%, COCCn1c(CN2CCc3ccccc3C2)nc2c1c(=O)n(C)c(=O)n2C 7.99%, CCCc1nc2ccccc2n1CCOc1ccccc1 3.33%, COc1cc(/C=N/NC(=O)C(=O)NCc2cccnc2)ccc1O 25.4%, N#C/C(=C/c1ccc(O)cc1)C(=O)NCc1ccc(Cl)cc1 3.42%, N#C/C(=C/c1cccc(O)c1)C(=O)NCc1ccc(Cl)cc1 24.4%, COc1ccc(/C=C(\C#N)C(=O)NCc2cccnc2)cc1OC 0.52%, CCOc1ccc(/C=C(\C#N)C(=O)NCC2CCCO2)cc1OCC (stereo not drawn) -2.79%, CCOc1cc(/C=C(\C#N)C(=O)Nc2ccccn2)ccc1O 12.8%, CCOc1cc(/C=C(\C#N)C(=O)NCC2CCCO2)ccc1OCC(N)=O (stereo not drawn) 4.74%, COc1ccc(/C=N/NC(=O)C(=O)NCc2cccnc2)cc1OC -5.14%, O=C(NCc1ccco1)C1CC(c2cc(C(F)(F)F)cc(C(F)(F)F)c2)=NO1 (stereo not drawn) 6.53%, COc1cc2c(cc1NC(=O)CN(C)Cc1nc3ccccc3c(=O)[nH]1)oc1ccccc12 5.31%, O=C(Nc1ccc(Cl)cc1Cl)NC1CCN(S(=O)(=O)c2ccc(F)cc2)CC1 9.28%, Cc1ccc(-c2ccc(/C=N/NC(=O)Cc3nnc(N)s3)o2)cc1Cl 7.23%, COc1ccc(S(=O)(=O)N2CCOCC2)cc1NC(=O)c1cc(C)oc1C 6.98%, O=C(Cn1sc2ccccc2c1=O)Nc1ccc(Cl)cc1 31.2%, CCn1c(=O)n(CC(=O)Nc2ccc(F)cc2)c(=O)c2ccccc21 12.4%, O=C(Cn1nc(-c2ccccc2)c2ccccc2c1=O)Nc1ccc(F)cc1 5.93%, O=C(Cn1sc2ccccc2c1=O)Nc1ccc(Br)cc1 31.7%, O=c1c(-c2ccc(Br)cc2)[n+]([O-])c2ccccc2n1OCc1ccccc1 -0.43%, CSc1ccc(Cn2nnc(C(=O)Nc3ccc(C)c(C)c3)c2N)cc1 8.18%, Cn1c(SCC(=O)Nc2cccc(F)c2)nnc1-c1cc2ccccc2o1 7.89%, Nc1ccc(NC(=O)c2cccs2)cc1 24%, CC1=C(C(=O)NCCc2ccc(C)cc2)C2(CCC(C)CC2)OC1=O (stereo not drawn) 7.59%, O=C(NC1=C(Nc2ccc(Cl)cc2)C(=O)c2ccccc2C1=O)c1ccccc1 6.16%, O=C(Nc1ccccc1Cl)c1ccccc1 6.83%, C/C(=N\NC(=O)C(O)c1ccccc1)c1cccnc1 (stereo not drawn) 2.12%, O=C(NN=Cc1ccc(N2CCOCC2)s1)c1ccc([N+](=O)[O-])cc1 9.59%, COc1ccc(C(=O)N/N=C/c2ccc(N3CCOCC3)o2)cc1OC 14.2%, COc1ccc(C(=O)N/N=C/c2sc(N3CCOCC3)nc2-c2ccccc2)cc1OC 7.1%, O=C(N/N=C/c1ccc(N2CCOCC2)s1)c1ccccc1Cl 25.1%, O=C(N/N=C/c1ccc(N2CCOCC2)s1)c1ccc(NS(=O)(=O)c2cccs2)cc1 18.4%, Nc1ccc(C(=O)N/N=C/c2sc(N3CCOCC3)nc2-c2ccccc2)cc1 12%, CCCNC(=O)CSC1=N/C(=C/c2ccc(F)cc2)C(=O)N1CC -5.26%, CCC(=O)NC(=S)Nc1ccc(S(=O)(=O)NC(C)C)cc1 -11.4%, O=C(COC(=O)C1CCC1)Nc1cccc(Cl)c1 2.49%, O=C(NC1CCCCC1)C(c1ccncc1)N(C(=O)c1csnn1)c1ccc(F)cc1 (stereo not drawn) 0.4%, CC1=CCC2C(=O)N(c3ccccc3OC(=O)c3ccccc3F)C(=O)C2C1 (stereo not drawn) 2.92%, C=CCC1CCC/C(=N\NS(=O)(=O)c2ccc(C)cc2)C1 (stereo not drawn) -4.06%, Nc1ccn(CCCN2CCN(C(=O)C3CC3)CC2)c(=O)n1 15.1%, COc1cc(C2c3[nH]c4ccccc4c3C[C@H]3C(=O)N(CCO)CC(=O)N23)cc(OC)c1OC (stereo partly drawn) 8.37%, Cc1c(C(=O)N2CCN(S(=O)(=O)c3ccccc3)CC2)oc2ccccc12 3.82%, O=C(Nc1ccccc1)N1CCc2scc[n+]2-c2ccccc21 16.9%, O=C(NCc1nnc(SCC(=O)N2CCOCC2)o1)c1c(F)cccc1F 7.33%, O=C(NNc1c(Cl)cccc1Cl)c1sccc1Cl 6.69%, COc1ccc(NC(C)=O)c(C)c1 -3.51%, COc1ccc(Nc2cccccc2=O)cc1 7.45%, COc1ccc(Nc2cccc3ccccc23)cc1 31.6%, COc1ccc(C(=O)Nc2ccc3ccccc3c2)cc1 3.97%, O=C(Nc1ccc(S(=O)(=O)Nc2ncccn2)cc1)c1ccccc1 2.75%, CCc1cccc(CC)c1NC(=O)CN1CCN(c2ccccc2)CC1 20.5%, COc1ccccc1NS(=O)(=O)c1ccc(C)c(C(=O)N2CCCC2)c1 -1.95%, COc1ccc(OC)c(CN2CCN(C(=O)c3cc(S(=O)(=O)Nc4ccccc4OC)ccc3C)CC2)c1 -2.48%, COc1cc(C(O)P(=O)(OCCC(C)C)c2ccc(N(C)C)cc2)cc(OC)c1OC (stereo not drawn) -1.91%, CN(C)/C=N/c1ncc(C(=O)c2ccccc2)s1 7.32%, CN(C)/C=N/c1ncc(C(=O)c2ccc(Cl)cc2)s1 3.44%, COc1ccc(CC(=O)NNC(=O)c2cc(Cl)ccc2OC)cc1 -0.57%, CC(Oc1ccccc1)C(=O)NC1C(=O)N2C1SC(C)(C)C2C(=O)O (stereo not drawn) 6.29%, O=C1c2ccccc2C(=O)N1CSc1nnc(Nc2ccccc2F)s1 5.49%, Cc1cccc(Nc2nc3ccccc3s2)c1C 0.63%, Cc1nnc(Nc2ccccc2F)s1 8%, Cc1nnc(Nc2ccc(Cl)cc2)s1 -3.99%, COc1ccccc1Nc1ccc(Nc2ccccc2OC)nn1 -7.41%, Cc1ccc(Nc2nc3ccccc3o2)cc1F 1.08%, Cc1nc(CSc2nnc(Nc3cccc(C)c3C)s2)cs1 4.77%, COc1ccccc1Nc1nc(C)cs1 0.84% and 0.19%, Cc1cc(C)n(C(=O)c2c([N+](=O)[O-])cnn2C)n1 -7.87%, O=C(Cc1ccc(F)cc1)Nc1cccc2cccnc12 5.65%, Cc1ccc(Sc2cnccc2C#N)cc1 -14.2%, COC(=O)c1cc(C(=O)OCC(=O)N(C)C2CCS(=O)(=O)C2)cc([N+](=O)[O-])c1 (stereo not drawn) -3.52%, CC1Sc2ccc(S(=O)(=O)N3CCC(C(=O)NCCc4ccccc4)CC3)cc2NC1=O (stereo not drawn) 6.85%, COc1cc(C2NC(=O)NC(c3ccccc3)=C2C(C)=O)c(Br)c(Br)c1O (stereo not drawn) 25.1%, CCOC(=O)c1cc(NC(=O)C2C3C=CC(O3)C2C(=O)O)cc(C(=O)OCC)c1 (stereo not drawn) 6.71%, CN1CCN(S(=O)(=O)c2ccc(Oc3cccc(C(F)(F)F)c3)nc2)CC1 9.66%, O=c1c(Br)c(N2CCCCC2)cnn1-c1ccccc1 3.03%, CCc1cc(=O)oc2cc(OCC(=O)NCCN3CCOCC3)c(Cl)cc12 0.13%, Cc1ccc(Nc2nc3ccccc3s2)c(C)c1 7.17%, Clc1ccccc1Nc1nnc(-c2ccncc2)s1 12.4%, Cc1cc(=O)[nH]c(Nc2cccc(Cl)c2C)n1 3.14%, O=C(c1ccccc1)c1cnc(Nc2ccccc2Cl)s1 8.39%, CCOc1ccc(Nc2nc3ccccc3c(=O)s2)cc1 4.2%, Cc1ccc(Nc2nc3c(s2)CCC3)c(C)c1 9.23%, Cc1c(Cl)cccc1Nc1ccccc1C(=O)O 3.44%, CCOC(=O)c1sc(Nc2ccc(OCC)cc2)nc1C -3.93%
